Laboratory results taken from PubChem BioAssay AID1159580 (chemical genetic matrix, 2015).
Among all 5,500 compounds or so, about 2,000 (36%) were called active. Inconclusive results (about 18%) are left out. No stated cut-off is given here; in the data, active means normalized growth mostly below about 0.91 (no sharp cut-off); inconclusive means no clear call, values can overlap the other calls; inactive means mostly above about 0.92. This is one part of the list.

Test: chemical genetic growth profiling, strain panel (AID 1159580);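 further: tested at 20 µM; growth read once vehicle control cultures reached saturation at 30 °C; 1 = growth at the plate median or of vehicle wells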
Details: growth OD

Measured: normalized growth

N#C/C(=C\c1cccc(O)c1)C(=O)O
inactive: S. cerevisiae deletion strains, locus YJR075W, strain HOC1, stronger effect = lower value 0.98 | S. cerevisiae deletion strains, locus YKL009W, strain mrt4, stronger effect = lower value 0.989 | S. cerevisiae deletion strains, locus YKL068W, stronger effect = lower value 0.998 | S. cerevisiae deletion strains, locus YKL085W, strain MDH1 (second series), stronger effect = lower value 0.951 | S. cerevisiae deletion strains, locus YKL085W, strain MDH1, stronger effect = lower value 0.951 | S. cerevisiae deletion strains, locus YKL160W, strain elf1, stronger effect = lower value 0.977 | S. cerevisiae deletion strains, locus YKL190W, strain CNB1, stronger effect = lower value 0.99 | S. cerevisiae deletion strains, locus YKR001C, strain vps1, stronger effect = lower value 1 | S. cerevisiae deletion strains, locus YKR026C, strain gcn3, stronger effect = lower value 1 | S. cerevisiae deletion strains, locus YKR091W, strain srl3, stronger effect = lower value 0.976 | S. cerevisiae deletion strains, locus YLL001W, strain dnm1, stronger effect = lower value 1.03 | S. cerevisiae deletion strains, locus YLL026W, stronger effect = lower value 0.974 | S. cerevisiae deletion strains, locus YLL041C, strain sdh2, stronger effect = lower value 0.984 | S. cerevisiae deletion strains, locus YLR027C, strain aat2, stronger effect = lower value 0.985 | S. cerevisiae deletion strains, locus YLR039C, strain RIC1, stronger effect = lower value 1.01 | S. cerevisiae deletion strains, locus YLR058C, strain SHM2, stronger effect = lower value 0.979 | S. cerevisiae deletion strains, locus YLR102C, strain apc9, stronger effect = lower value 0.988 | S. cerevisiae deletion strains, locus YLR113W, strain HOG1, stronger effect = lower value 0.971 | S. cerevisiae deletion strains, locus YLR221C, strain rsa3, stronger effect = lower value 1.02 | S. cerevisiae deletion strains, locus YLR258W, strain gsy2, stronger effect = lower value 0.977 | S. cerevisiae deletion strains, locus YLR262C, strain YPT6 (second series), stronger effect = lower value 0.974 | S. cerevisiae deletion strains, locus YLR262C, strain YPT6, stronger effect = lower value 0.957 | S. cerevisiae deletion strains, locus YLR268W, strain sec22, stronger effect = lower value 0.987 | S. cerevisiae deletion strains, locus YLR320W, strain mms22, stronger effect = lower value 1.03 | S. cerevisiae deletion strains, locus YLR330W, strain CHS5, stronger effect = lower value 0.989 | S. cerevisiae deletion strains, locus YLR342W, strain FKS1 (second series), stronger effect = lower value 1.09 | S. cerevisiae deletion strains, locus YLR342W, strain FKS1, stronger effect = lower value 0.99 | S. cerevisiae deletion strains, locus YLR357W, strain rsc2, stronger effect = lower value 0.988 | S. cerevisiae deletion strains, locus YLR370C, strain arc18, stronger effect = lower value 0.978 | S. cerevisiae deletion strains, locus YLR371W, strain rom2, stronger effect = lower value 1 | S. cerevisiae deletion strains, locus YLR384C, strain iki3, stronger effect = lower value 0.991 | S. cerevisiae deletion strains, locus YLR418C, strain cdc73, stronger effect = lower value 0.964 | S. cerevisiae deletion strains, locus YML016C, strain PPZ1, stronger effect = lower value 1 | S. cerevisiae deletion strains, locus YML032C, strain rad52, stronger effect = lower value 1.02 | S. cerevisiae deletion strains, locus YML120C, strain ndi1, stronger effect = lower value 0.992 | S. cerevisiae deletion strains, locus YML124C, strain tub3, stronger effect = lower value 1 | S. cerevisiae deletion strains, locus YMR058W, strain fet3, stronger effect = lower value 0.997 | S. cerevisiae deletion strains, locus YMR078C, strain ctf18, stronger effect = lower value 0.996 | S. cerevisiae deletion strains, locus YMR125W, strain sto1, stronger effect = lower value 0.991 | S. cerevisiae deletion strains, locus YMR129W, stronger effect = lower value 0.964 | S. cerevisiae deletion strains, locus YMR205C, strain PFK2, stronger effect = lower value 1.02 | S. cerevisiae deletion strains, locus YMR223W, strain ubp8, stronger effect = lower value 1.05 | S. cerevisiae deletion strains, locus YMR231W, strain pep5, stronger effect = lower value 0.991 | S. cerevisiae deletion strains, locus YMR263W, strain SAP30, stronger effect = lower value 0.979 | S. cerevisiae deletion strains, locus YMR307W, strain GAS1, stronger effect = lower value 1.08 | S. cerevisiae deletion strains, locus YNL067W, strain RPL9B, stronger effect = lower value 0.989 | S. cerevisiae deletion strains, locus YNL071W, strain lat1, stronger effect = lower value 0.997 | S. cerevisiae deletion strains, locus YNL128W, strain TEP1, stronger effect = lower value 0.928 | S. cerevisiae deletion strains, locus YNL153C, strain GIM3, stronger effect = lower value 0.984 | S. cerevisiae deletion strains, locus YNL183C, strain NPR1, stronger effect = lower value 0.915 | S. cerevisiae deletion strains, locus YNL209W, strain ssb2, stronger effect = lower value 1 | S. cerevisiae deletion strains, locus YNL233W, strain BNI4, stronger effect = lower value 1.01 | S. cerevisiae deletion strains, locus YNL248C, strain rpa49, stronger effect = lower value 0.963 | S. cerevisiae deletion strains, locus YNL250W, strain rad50, stronger effect = lower value 0.991 | S. cerevisiae deletion strains, locus YNL271C, strain bni1, stronger effect = lower value 1.01 | S. cerevisiae deletion strains, locus YNL298W, strain CLA4, stronger effect = lower value 1 | S. cerevisiae deletion strains, locus YNL307C, strain MCK1, stronger effect = lower value 1.03 | S. cerevisiae deletion strains, locus YNL322C, strain KRE1 (second series), stronger effect = lower value 0.952 | S. cerevisiae deletion strains, locus YNL322C, strain KRE1, stronger effect = lower value 0.979 | S. cerevisiae deletion strains, locus YNR049C, strain mso1, stronger effect = lower value 0.961 | S. cerevisiae deletion strains, locus YNR052C, strain pop2, stronger effect = lower value 0.995 | S. cerevisiae deletion strains, locus YOL006C, strain TOP1, stronger effect = lower value 0.975 | S. cerevisiae deletion strains, locus YOL012C, strain htz1 1.3 | S. cerevisiae deletion strains, locus YOL147C, strain pex11, stronger effect = lower value 0.994 | S. cerevisiae deletion strains, locus YOR001W, strain rrp6, stronger effect = lower value 1.02 | S. cerevisiae deletion strains, locus YOR061W, strain CKA2, stronger effect = lower value 0.96 | S. cerevisiae deletion strains, locus YOR069W, strain VPS5, stronger effect = lower value 0.997 | S. cerevisiae deletion strains, locus YOR070C, strain gyp1, stronger effect = lower value 0.993 | S. cerevisiae deletion strains, locus YOR080W, strain dia2, stronger effect = lower value 0.984 | S. cerevisiae deletion strains, locus YOR083W, strain WHI5, stronger effect = lower value 0.916 | S. cerevisiae deletion strains, locus YOR106W, strain vam3, stronger effect = lower value 0.924 | S. cerevisiae deletion strains, locus YOR136W, strain idh2, stronger effect = lower value 1.01 | S. cerevisiae deletion strains, locus YOR144C, strain elg1, stronger effect = lower value 0.989 | S. cerevisiae deletion strains, locus YOR184W, strain ser1, stronger effect = lower value 1.06 | S. cerevisiae deletion strains, locus YOR231W, strain MKK1, stronger effect = lower value 0.973 | S. cerevisiae deletion strains, locus YOR265W, strain rbl2, stronger effect = lower value 0.964 | S. cerevisiae deletion strains, locus YOR270C, strain vph1, stronger effect = lower value 0.997 | S. cerevisiae deletion strains, locus YOR290C, strain snf2, stronger effect = lower value 0.967 | S. cerevisiae deletion strains, locus YOR316C, strain cot1, stronger effect = lower value 0.986 | S. cerevisiae deletion strains, locus YPL051W, strain arl3, stronger effect = lower value 0.981 | S. cerevisiae deletion strains, locus YPL055C, strain LGE1, stronger effect = lower value 0.96 | S. cerevisiae deletion strains, locus YPL078C, strain atp4, stronger effect = lower value 0.991 | S. cerevisiae deletion strains, locus YPL106C, strain sse1, stronger effect = lower value 0.961 | S. cerevisiae deletion strains, locus YPL240C, strain hsp82, stronger effect = lower value 0.986 | S. cerevisiae deletion strains, locus YPL241C, strain CIN2, stronger effect = lower value 0.987 | S. cerevisiae deletion strains, locus YPL256C, strain CLN2, stronger effect = lower value 0.977 | S. cerevisiae deletion strains, locus YPR119W, strain clb2, stronger effect = lower value 0.987 | S. cerevisiae deletion strains, locus YPR141C, strain kar3, stronger effect = lower value 0.975 | S. cerevisiae deletion strains, locus YPR163C, strain tif3, stronger effect = lower value 0.998 | S. cerevisiae deletion strains, locus YPR167C, strain met16, stronger effect = lower value 0.981 | S. cerevisiae deletion strains, strain wtn01, stronger effect = lower value 0.98 | S. cerevisiae strains, strain wild type, stronger effect = lower value 1.02
